Test results from PubChem BioAssay (NCI).
The panel holds about 79,000 compounds, 15% with a hit somewhere; the sample as a whole holds those more often. Active and inactive are the calls of the source. Rule as the data show it: active = growth inhibition above about 70%; inactive = the rest.

Tests used:
[1] = NCI Yeast Anticancer Drug Screen. Data for the rad50 strain (AID 155);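 also: 0% = growth of vehicle-only cultures of the same strain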; details: S. cerevisiae rad50 strain growth inhibition, hits give high values
Method in brief: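 Vehicle-treated cultures provide the reference for the growth inhibition reported for compound-exposed, repair-deficient yeast.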

[2] = NCI Yeast Anticancer Drug Screen. Data for the mec2-1 strain (AID 157); details: S. cerevisiae mec2-1 strain, hits give high values
Method in brief: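 Compounds were applied to mec2-1 yeast cells. Their growth was then compared with that of vehicle-treated cultures to give growth inhibition.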

[3] = NCI Yeast Anticancer Drug Screen. Data for the sgs1 mgt1 strain (AID 161);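 also: 0% = growth of cultures given vehicle only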; details: S. cerevisiae sgs1 mgt1 strain, hits give high values
Method in brief: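 Growth of a repair-deficient yeast mutant was monitored after compound treatment and expressed as inhibition relative to vehicle-treated cultures.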

[4] = NCI Yeast Anticancer Drug Screen. Data for the cln2 rad14 strain (AID 165);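 also: 0% = growth equal to vehicle treated cultures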; details: S. cerevisiae cln2 rad14 strain, hits give high values
Method in brief: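 Strain: cln2 rad14 yeast, altered in cell cycle control and DNA damage repair. Read-out: growth inhibition vs vehicle.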

[5] = NCI Yeast Anticancer Drug Screen. Data for the bub3 strain (AID 167); details: S. cerevisiae bub3 mutant strain, hits give high values
Method in brief: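 Mutant yeast screening strain plus compound; vehicle-treated cultures serve as the 0% inhibition reference.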

[6] = NCI Yeast Anticancer Drug Screen. Data for the mlh1 rad18 strain (AID 175); details: S. cerevisiae mlh1 rad18 strain growth inhibition, hits give high values
Method in brief: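 A repair-deficient yeast strain is exposed to test compound, and growth is scored relative to vehicle-treated controls.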

[7] = at 5.0 µM (retest, dose inferred, filed as 0.5)
[8] = at 50.0 µM (retest, dose inferred, filed as 5.0)

Measured: growth inhibition

CC(=O)N(C)c1cc(NCc2ccccc2)ccc1OCc1ccccc1
active: [1]; [8] 96% | [1]; at 50.0 µM 98.1% | [2]; [8] 95% | [2]; at 50.0 µM 97.8% | [3]; [8] 96% | [3]; at 50.0 µM 97.7% | [4]; at 50.0 µM 79.8% | [5]; at 50.0 µM 95.7% | [6]; [8] 96% | [6]; at 50.0 µM 98.3%
inactive: [1]; [7] 1% | [2]; [7] 12% | [3]; [7] 2% | [4]; [7] -60% | [4]; [8] 24% | [5]; [7] -7% | [5]; [8] -65% | [6]; [7] -1%

Nc1ccc(S(=O)(=O)Nc2ccccc2)cc1
inactive: [1]; [7] -4% | [1]; [8] 42% | [1]; at 50.0 µM -7.35% | [2]; [7] 7% | [2]; [8] 7% | [2]; at 50.0 µM -9.35% | [3]; [7] -1% | [3]; [8] 3% | [3]; at 50.0 µM 26.1% | [4]; [7] 0% | [4]; [8] -6% | [4]; at 50.0 µM 50.7% | [5]; [7] 37% | [5]; [8] -1% | [5]; at 50.0 µM -2.1% | [6]; [7] 0% | [6]; [8] 4% | [6]; at 50.0 µM 4.25%

OC1(c2ccccc2)c2ccccc2C(O)(c2ccccc2)c2cc3c(cc21)CCCC3 (configuration not stated)
active: [1]; [7] 81% | [1]; [8] 96% | [1]; at 50.0 µM 96.8% | [2]; [8] 98% | [2]; at 50.0 µM 97.5% | [3]; [8] 98% | [3]; at 50.0 µM 97.7% | [4]; [8] 97% | [4]; at 50.0 µM 97.7% | [5]; [8] 98% | [5]; at 50.0 µM 96% | [6]; [8] 96% | [6]; at 50.0 µM 96.8%
inactive: [2]; [7] 28% | [3]; [7] 17% | [4]; [7] -3% | [5]; [7] 17% | [6]; [7] 51%

CN(C)CCCC(C#N)(CCCN(C)C)c1ccccc1
inactive: [1]; [7] 15% | [1]; [8] -2% | [1]; at 50.0 µM 15% | [2]; [7] -1% | [2]; [8] 5% | [2]; at 50.0 µM -2.05% | [3]; [7] 6% | [3]; [8] 0% | [3]; at 50.0 µM 10.6% | [4]; [7] -2% | [4]; [8] 6% | [4]; at 50.0 µM -51.6% | [5]; [7] -3% | [5]; [8] -1% | [5]; at 50.0 µM -18.5% | [6]; [7] -3% | [6]; [8] 8% | [6]; at 50.0 µM 31.4%

O=c1c2cnccc2cc2c3ccccc3ccn12
active: [1]; [8] 93% | [1]; at 50.0 µM 91.8% | [4]; at 50.0 µM 74.8% | [6]; [8] 87%
inactive: [1]; [7] 47% | [2]; [7] 12% | [2]; [8] 58% | [2]; at 50.0 µM 41.5% | [3]; [7] 9% | [3]; [8] 64% | [3]; at 50.0 µM 6.75% | [4]; [7] 3% | [4]; [8] 42% | [5]; [7] 5% | [5]; [8] 37% | [5]; at 50.0 µM 2.45% | [6]; [7] 26% | [6]; at 50.0 µM 64%

CSC(=S)n1nc(-c2cccs2)c(N=Nc2ccccc2)c1C(F)(F)F
active: [1]; [8] 97% | [1]; at 50.0 µM 93% | [2]; [8] 98% | [2]; at 50.0 µM 96.8% | [3]; [8] 97% | [3]; at 50.0 µM 93% | [4]; [8] 97% | [5]; [8] 97% | [5]; at 50.0 µM 78% | [6]; [8] 95% | [6]; at 50.0 µM 94.4%
inactive: [1]; [7] 5% | [2]; [7] -1% | [3]; [7] 8% | [4]; [7] 6% | [4]; at 50.0 µM 65.3% | [5]; [7] 2% | [6]; [7] 1%

O=C1CSC2(CCN(CCCN3c4ccccc4Sc4ccc(Cl)cc43)CC2)N1
active: [1]; [8] 100% | [1]; at 50.0 µM 98.9% | [2]; at 50.0 µM 99.1% | [3]; at 50.0 µM 99.3% | [4]; [8] 100% | [4]; at 50.0 µM 99% | [5]; [8] 99% | [5]; at 50.0 µM 97.5% | [6]; [8] 99% | [6]; at 50.0 µM 91.2%
inactive: [1]; [7] 8% | [2]; [7] -4% | [2]; [8] 45% | [3]; [7] 3% | [3]; [8] 53% | [4]; [7] -11% | [5]; [7] -2% | [6]; [7] -17%

CCCCCCCCCCCC(=O)N(CCCCCCCCC)CC(O)C(O)C(OC1OC(CO)C(O)C(O)C1O)C(O)CO (configuration not stated)
active: [1]; [8] 97% | [1]; at 50.0 µM 82.5% | [2]; [8] 95% | [2]; at 50.0 µM 85% | [3]; [8] 96% | [3]; at 50.0 µM 85.7% | [4]; [8] 91% | [5]; [8] 96% | [5]; at 50.0 µM 86.3% | [6]; [8] 97%
inactive: [1]; [7] 0% | [2]; [7] -2% | [3]; [7] -36% | [4]; [7] -17% | [4]; at 50.0 µM 66.5% | [5]; [7] 6% | [6]; [7] 1% | [6]; at 50.0 µM 62%

COc1ccc(CSC(=S)Nc2ccc(Cl)c(C(F)(F)F)c2)cc1
active: [1]; at 50.0 µM 89.7% | [2]; at 50.0 µM 90.2% | [3]; at 50.0 µM 89% | [4]; at 50.0 µM 88.7% | [5]; at 50.0 µM 88.3% | [6]; at 50.0 µM 87.2%
inactive: [1]; [7] 27% | [1]; [8] 30% | [2]; [7] 15% | [2]; [8] 16% | [3]; [7] 43% | [3]; [8] 49% | [4]; [7] 44% | [4]; [8] 38% | [5]; [7] 47% | [5]; [8] 63% | [6]; [7] 17% | [6]; [8] 21%
